The full ranking holds about 140,000 sequences; the median of “enrichment ratio after two sorts for PhoP signalling” is about 0, and the highest 2% start at about 11. Shown is part of a subset that was picked to be rich in the highest values. Some results are limits rather than exact numbers.

The chains are these.
B1: PhoQ; a variant is named by its letters at X, in order, P23837 (parent)
chain: MKKLLRLFFPLSLRVRFLLATAAVVLVLSLAYGMVALIGYSVSFDKTTFRLLRGESNLFYTLAKWENNKLHVELPENIDKQSPTMTLIYDENGQLLWAQRDVPWLMKMIQPDWLKSNGFHEIEADVNDTSLLLSGDHSIQQQLQEVREDDDDAEMTHSVAVNVYPATSRMPKLTIVVVDTIPVELKSSYMVWSWFIYVLSANLLLVIPLLWVAAWWSLRPIEALAKEVRELEEHNRELLNPATTRELTSLVRNLNRLLKSERERYDKYRTTLTDLTHSLKTPLXXLQXXLRSLRSEKMSVSDAEPVMLEQISRISQQIGYYLHRASMRGGTLLSRELHPVAPLLDNLTSALNKVYQRKGVNISLDISPEISFVGEQNDFVEVMGNVLDNACKYCLEFVEISARQTDEHLYIVVEDDGPGIPLSKREVIFDRGQRVDTLRPGQGVGLAVAREITEQYEGKIVAGESMLGGARMEVIFGRQHSAPKDE

In the assay the parent is B1. The assay is described as follows: enrichment ratio after two sorts for PhoP signalling (ratio (wild type AVST 3.29)); higher = more functional. The conditions noted are these: with PhoP (E. coli).
Regarding YALF, the enrichment ratio was determined as 3.8.

Consider PCNL, for which the enrichment ratio is not above 0.25.

In the case of QLCD, the enrichment ratio is not above 0.25.

As to TKMD, the enrichment ratio turned out to be 0.263.

As to FIAQ, the enrichment ratio was not above 0.25.

Regarding FTMY, the enrichment ratio came out at 4.04.

RWMS: the enrichment ratio was not above 0.25.

As for SNCV, the enrichment ratio amounted to 14.2.

For HEVN, the enrichment ratio was not above 0.25.

Consider SNMF, for which the enrichment ratio worked out at 19.4.

For GIMF, the enrichment ratio is 6.62.

SLMF: the enrichment ratio was determined as 2.69.

In the case of SQCV, the enrichment ratio stood at 6.68.

Consider HEPH, for which the enrichment ratio is not above 0.25.

On to WQCV, for which the enrichment ratio is not above 0.25.

With HEPN, the enrichment ratio is 18.8.

Consider HEMF, for which the enrichment ratio is not above 0.25.

On to GNMF, for which the enrichment ratio turned out to be 15.2.

In the case of GYMF, the enrichment ratio is not above 0.25.

Regarding EGYW, the enrichment ratio was not above 0.25.

Turning to FYIV, the enrichment ratio is not above 0.25.

As for VIWQ, the enrichment ratio was not above 0.25.

In the case of NEFL, the enrichment ratio was not above 0.25.

With HMPY, the enrichment ratio was not above 0.25.

For RMDS, the enrichment ratio was not above 0.25.

In the case of WDAC, the enrichment ratio is not above 0.25.

On to ILVT, for which the enrichment ratio was not above 0.25.

GQDA: the enrichment ratio was not above 0.25.

Consider SNLT, for which the enrichment ratio was 7.56.

As for SNYV, the enrichment ratio is 0.433.

As to SNLS, the enrichment ratio was determined as 11.5.

As for SNMV, the enrichment ratio stood at 18.5.

Regarding SNIV, the enrichment ratio came out at 9.73.

For the variant SNLI, the enrichment ratio amounted to 11.3.

In the case of TPLI, the enrichment ratio is not above 0.25.

For SNLA, the enrichment ratio worked out at 6.53.

Turning to SRLI, the enrichment ratio was found to be 6.88.

As to SNVA, the enrichment ratio turned out to be 6.33.

On to SNMR, for which the enrichment ratio was determined as 1.49.

In the case of SNMI, the enrichment ratio turned out to be 19.8.

Regarding PWPK, the enrichment ratio was not above 0.25.

Regarding GTKI, the enrichment ratio was not above 0.25.

As to MYMW, the enrichment ratio is not above 0.25.

HSYK: the enrichment ratio was not above 0.25.

Consider GPQG, for which the enrichment ratio was not above 0.25.

Consider KMHW, for which the enrichment ratio was not above 0.25.

Take GDTD: the enrichment ratio is not above 0.25.

DSIT: the enrichment ratio was not above 0.25.

Consider NPMD, for which the enrichment ratio was not above 0.25.

With WFPK, the enrichment ratio was not above 0.25.

Consider QDRV, for which the enrichment ratio is not above 0.25.

For DPTF, the enrichment ratio was not above 0.25.

For the variant PMYV, the enrichment ratio was not above 0.25.

Take GTLQ: the enrichment ratio was 15.2.

In the case of VFLQ, the enrichment ratio was not above 0.25.

Consider GYLQ, for which the enrichment ratio is not above 0.25.

On to VTLQ, for which the enrichment ratio is 11.3.

Regarding TTLQ, the enrichment ratio is 10.7.

Take YTLQ: the enrichment ratio was 12.8.

For the variant VYLQ, the enrichment ratio was not above 0.25.

Regarding FTLQ, the enrichment ratio was found to be 6.79.

For QPLQ, the enrichment ratio was not above 0.25.

As for SQPR, the enrichment ratio was not above 0.25.

On to IAGV, for which the enrichment ratio was not above 0.25.

Take HKDW: the enrichment ratio is not above 0.25.

Regarding GERY, the enrichment ratio was not above 0.25.

As to SAVR, the enrichment ratio is not above 0.25.

Turning to MMAP, the enrichment ratio was not above 0.25.

Consider RAVP, for which the enrichment ratio was not above 0.25.

For the variant WSVY, the enrichment ratio is not above 0.25.

On to STPW, for which the enrichment ratio was not above 0.25.

For SING, the enrichment ratio is 13.7.

On to WLTG, for which the enrichment ratio was not above 0.25.

As for PLTG, the enrichment ratio was not above 0.25.

SIMG: the enrichment ratio came to 13.2.

In the case of NING, the enrichment ratio was not above 0.25.

Regarding KYNG, the enrichment ratio is not above 0.25.

Turning to KYMG, the enrichment ratio is not above 0.25.

In the case of SLTG, the enrichment ratio came out at 12.5.

On to SLNG, for which the enrichment ratio amounted to 0.339.

Regarding SIGG, the enrichment ratio was determined as 6.86.

Take RING: the enrichment ratio is not above 0.25.

Turning to TING, the enrichment ratio is 13.9.

Turning to DHDM, the enrichment ratio was not above 0.25.

Regarding DCPT, the enrichment ratio is not above 0.25.

On to ELTP, for which the enrichment ratio is not above 0.25.

Regarding IKSW, the enrichment ratio was not above 0.25.

With GMDV, the enrichment ratio is not above 0.25.

For TNRI, the enrichment ratio is not above 0.25.

SCYN: the enrichment ratio is not above 0.25.

YRVE: the enrichment ratio is not above 0.25.

As to SQTG, the enrichment ratio was found to be 9.26.

Consider SFTG, for which the enrichment ratio is 5.29.

For KYTG, the enrichment ratio was not above 0.25.

On to STTG, for which the enrichment ratio came to 7.62.

Take SSTG: the enrichment ratio amounted to 12.4.

SITG: the enrichment ratio turned out to be 16.2.

As to LIWW, the enrichment ratio was not above 0.25.

Consider TSIP, for which the enrichment ratio was not above 0.25.

Turning to IDFC, the enrichment ratio was not above 0.25.

As for QELP, the enrichment ratio was not above 0.25.

RGAS: the enrichment ratio is not above 0.25.

For TGAS, the enrichment ratio amounted to 14.

On to CSAT, for which the enrichment ratio is not above 0.25.

Take NGAS: the enrichment ratio was 0.365.

Regarding KSAS, the enrichment ratio is not above 0.25.

Take CSAS: the enrichment ratio was 36.6.

In the case of KDAS, the enrichment ratio was not above 0.25.

For the variant TDAS, the enrichment ratio is 11.6.

On to ADAS, for which the enrichment ratio was not above 0.25.

Consider PRQF, for which the enrichment ratio was not above 0.25.

In the case of AFYG, the enrichment ratio is not above 0.25.

EQHW: the enrichment ratio is not above 0.25.

Turning to ESQM, the enrichment ratio is not above 0.25.

Consider WSTG, for which the enrichment ratio was not above 0.25.

PICR: the enrichment ratio was not above 0.25.

Turning to QESQ, the enrichment ratio was not above 0.25.

With TESA, the enrichment ratio was 11.7.

Regarding MCSK, the enrichment ratio was not above 0.25.

MCSI: the enrichment ratio came to 12.5.

As to TESQ, the enrichment ratio amounted to 22.8.

For the variant MESI, the enrichment ratio came out at 12.5.

As to QESI, the enrichment ratio stood at 7.8.

Turning to MMSI, the enrichment ratio stood at 8.62.

As for QESA, the enrichment ratio was not above 0.25.

Turning to MQSI, the enrichment ratio was not above 0.25.

Regarding NESA, the enrichment ratio is not above 0.25.

Turning to NESQ, the enrichment ratio was not above 0.25.

As for HEMY, the enrichment ratio is not above 0.25.

As for TSHA, the enrichment ratio was 3.

Regarding IPQD, the enrichment ratio is not above 0.25.

With HTSR, the enrichment ratio was not above 0.25.

FRDI: the enrichment ratio is not above 0.25.

For the variant TEQS, the enrichment ratio worked out at 7.71.

For the variant GWCG, the enrichment ratio was not above 0.25.

Regarding TLDG, the enrichment ratio was not above 0.25.

Take PGHR: the enrichment ratio is not above 0.25.

Regarding TESK, the enrichment ratio worked out at 6.64.

For the variant TESR, the enrichment ratio turned out to be 6.55.

In the case of TESI, the enrichment ratio amounted to 13.5.

With QGNK, the enrichment ratio was not above 0.25.

In the case of RDYI, the enrichment ratio was not above 0.25.

Consider QMSV, for which the enrichment ratio stood at 10.5.

KSGN: the enrichment ratio was not above 0.25.

Consider TGGN, for which the enrichment ratio was found to be 13.9.

As to TSGN, the enrichment ratio was 14.9.

As for KCGN, the enrichment ratio was not above 0.25.

Consider LTGN, for which the enrichment ratio was not above 0.25.

As for QPGN, the enrichment ratio was not above 0.25.

As for QGGN, the enrichment ratio came to 14.7.

Consider NSGN, for which the enrichment ratio is not above 0.25.

Consider YTGN, for which the enrichment ratio was not above 0.25.

Take THGN: the enrichment ratio was not above 0.25.

These data come from a collection of fitness landscapes (doi:10.1126/science.1257360).
